Measurements published in the supplement of paper PMC4466140.

B1: unnamed (peptide)
chain: LPPPPPPPPPPPLPQ

molecular target: AgAbp1; experiment: SPOT peptide array binding signal intensity (averaged, normalized) (arbitrary units (background-subtracted, floor 0; scale differs between SH3 domains)); higher = stronger binding of the SH3 domain to the peptide
Summary of the method: (§1)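 Detection of bound protein relied on anti-GST antibody, an HRP anti-mouse secondary and luminol, with imaging and quantification in Genespotter. The bound protein was GST-fused SH3 domains from four yeast species, incubated at 10 μg/ml overnight at 4°C in TBS-based blocking buffer on cellulose membranes carrying synthetic 15-mer peptides with cysteines replaced by serines. Binding signal is normalized, background-subtracted spot intensity averaged over replicates, in arbitrary units that differ between domains.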

Row | Binder | SPOT peptide array binding signal intensity
1 | B1 | 11

molecular target: AgBbc1; experiment: as above
Summary of the method: as §1

Row | Binder | SPOT peptide array binding signal intensity
2 | B1 | 1.25

molecular target: AgBem1-D1; experiment: as above
Summary of the method: as §1

Row | Binder | SPOT peptide array binding signal intensity
3 | B1 | ≤ 0

molecular target: AgBzz1-D1; experiment: as above
Summary of the method: as §1

Row | Binder | SPOT peptide array binding signal intensity
4 | B1 | 42.5

molecular target: AgBzz1-D2; experiment: as above
Summary of the method: as §1

Row | Binder | SPOT peptide array binding signal intensity
5 | B1 | 1

molecular target: AgCyk3; experiment: as above
Summary of the method: as §1

Row | Binder | SPOT peptide array binding signal intensity
6 | B1 | 1

molecular target: AgFus1; experiment: as above
Summary of the method: as §1

Row | Binder | SPOT peptide array binding signal intensity
7 | B1 | 3

molecular target: AgHof1; experiment: as above
Summary of the method: as §1

Row | Binder | SPOT peptide array binding signal intensity
8 | B1 | 128

molecular target: AgHse1; experiment: as above
Summary of the method: as §1

Row | Binder | SPOT peptide array binding signal intensity
9 | B1 | 21

molecular target: AgLsb1; experiment: as above
Summary of the method: as §1

Row | Binder | SPOT peptide array binding signal intensity
10 | B1 | 1.5

molecular target: AgLsb4; experiment: as above
Summary of the method: as §1

Row | Binder | SPOT peptide array binding signal intensity
11 | B1 | ≤ 0

molecular target: AgMyo5; experiment: as above
Summary of the method: as §1

Row | Binder | SPOT peptide array binding signal intensity
12 | B1 | 640

molecular target: AgNbp2; experiment: as above
Summary of the method: as §1

Row | Binder | SPOT peptide array binding signal intensity
13 | B1 | 28.5

molecular target: AgRvs167; experiment: as above
Summary of the method: as §1

Row | Binder | SPOT peptide array binding signal intensity
14 | B1 | ≤ 0

molecular target: AgSho1; experiment: as above
Summary of the method: as §1

Row | Binder | SPOT peptide array binding signal intensity
15 | B1 | ≤ 0

molecular target: AgSla1-D1-D2; experiment: as above
Summary of the method: as §1

Row | Binder | SPOT peptide array binding signal intensity
16 | B1 | 4.5

molecular target: AgSla1-D3; experiment: as above
Summary of the method: as §1

Row | Binder | SPOT peptide array binding signal intensity
17 | B1 | ≤ 0

molecular target: CaAbp1-D1; experiment: as above
Summary of the method: as §1

Row | Binder | SPOT peptide array binding signal intensity
18 | B1 | 9

molecular target: CaAbp1-D2; experiment: as above
Summary of the method: as §1

Row | Binder | SPOT peptide array binding signal intensity
19 | B1 | ≤ 0

molecular target: CaBbc1; experiment: as above
Summary of the method: as §1

Row | Binder | SPOT peptide array binding signal intensity
20 | B1 | ≤ 0

molecular target: CaBem1-D1; experiment: as above
Summary of the method: as §1

Row | Binder | SPOT peptide array binding signal intensity
21 | B1 | 3

molecular target: CaBzz1-D1; experiment: as above
Summary of the method: as §1

Row | Binder | SPOT peptide array binding signal intensity
22 | B1 | 1990

molecular target: CaBzz1-D2; experiment: as above
Summary of the method: as §1

Row | Binder | SPOT peptide array binding signal intensity
23 | B1 | 495

molecular target: CaCyk3; experiment: as above
Summary of the method: as §1

Row | Binder | SPOT peptide array binding signal intensity
24 | B1 | ≤ 0

molecular target: CaFus1; experiment: as above
Summary of the method: as §1

Row | Binder | SPOT peptide array binding signal intensity
25 | B1 | ≤ 0

molecular target: CaHof1; experiment: as above
Summary of the method: as §1

Row | Binder | SPOT peptide array binding signal intensity
26 | B1 | ≤ 0

molecular target: CaHse1; experiment: as above
Summary of the method: as §1

Row | Binder | SPOT peptide array binding signal intensity
27 | B1 | 5.75

molecular target: CaLsb1; experiment: as above
Summary of the method: as §1

Row | Binder | SPOT peptide array binding signal intensity
28 | B1 | ≤ 0

molecular target: CaLsb4; experiment: as above
Summary of the method: as §1

Row | Binder | SPOT peptide array binding signal intensity
29 | B1 | ≤ 0

molecular target: CaMyo5; experiment: as above
Summary of the method: as §1

Row | Binder | SPOT peptide array binding signal intensity
30 | B1 | 182

molecular target: CaNbp2; experiment: as above
Summary of the method: as §1

Row | Binder | SPOT peptide array binding signal intensity
31 | B1 | 10

molecular target: CaRvs167; experiment: as above
Summary of the method: as §1

Row | Binder | SPOT peptide array binding signal intensity
32 | B1 | ≤ 0

molecular target: CaRvs167-3; experiment: as above
Summary of the method: as §1

Row | Binder | SPOT peptide array binding signal intensity
33 | B1 | 0.5

molecular target: CaSho1; experiment: as above
Summary of the method: as §1

Row | Binder | SPOT peptide array binding signal intensity
34 | B1 | 4.5

molecular target: CaSla1-D1-D2; experiment: as above
Summary of the method: as §1

Row | Binder | SPOT peptide array binding signal intensity
35 | B1 | 5.5

molecular target: CaSla1-D3; experiment: as above
Summary of the method: as §1

Row | Binder | SPOT peptide array binding signal intensity
36 | B1 | 0.5

molecular target: ScAbp1; experiment: as above
Summary of the method: as §1

Row | Binder | SPOT peptide array binding signal intensity
37 | B1 | 2.5

molecular target: ScBbc1; experiment: as above
Summary of the method: as §1

Row | Binder | SPOT peptide array binding signal intensity
38 | B1 | 2.5

molecular target: ScBem1-D1; experiment: as above
Summary of the method: as §1

Row | Binder | SPOT peptide array binding signal intensity
39 | B1 | ≤ 0

molecular target: ScBzz1-D1; experiment: as above
Summary of the method: as §1

Row | Binder | SPOT peptide array binding signal intensity
40 | B1 | 16

molecular target: ScBzz1-D2; experiment: as above
Summary of the method: as §1

Row | Binder | SPOT peptide array binding signal intensity
41 | B1 | 2

molecular target: ScCyk3; experiment: as above
Summary of the method: as §1

Row | Binder | SPOT peptide array binding signal intensity
42 | B1 | 0.5

molecular target: ScFus1; experiment: as above
Summary of the method: as §1

Row | Binder | SPOT peptide array binding signal intensity
43 | B1 | ≤ 0

molecular target: ScHof1; experiment: as above
Summary of the method: as §1

Row | Binder | SPOT peptide array binding signal intensity
44 | B1 | 9.25

molecular target: ScHse1; experiment: as above
Summary of the method: as §1

Row | Binder | SPOT peptide array binding signal intensity
45 | B1 | 23

molecular target: ScLsb1; experiment: as above
Summary of the method: as §1

Row | Binder | SPOT peptide array binding signal intensity
46 | B1 | 0.5

molecular target: ScLsb2; experiment: as above
Summary of the method: as §1

Row | Binder | SPOT peptide array binding signal intensity
47 | B1 | ≤ 0

molecular target: ScLsb3; experiment: as above
Summary of the method: as §1

Row | Binder | SPOT peptide array binding signal intensity
48 | B1 | 54

molecular target: ScLsb4; experiment: as above
Summary of the method: as §1

Row | Binder | SPOT peptide array binding signal intensity
49 | B1 | 1.5

molecular target: ScMyo3; experiment: as above
Summary of the method: as §1

Row | Binder | SPOT peptide array binding signal intensity
50 | B1 | 1930

molecular target: ScMyo5; experiment: as above
Summary of the method: as §1

Row | Binder | SPOT peptide array binding signal intensity
51 | B1 | 933

molecular target: ScNbp2; experiment: as above
Summary of the method: as §1

Row | Binder | SPOT peptide array binding signal intensity
52 | B1 | 16

molecular target: ScPex13; experiment: as above
Summary of the method: as §1

Row | Binder | SPOT peptide array binding signal intensity
53 | B1 | 41.8

molecular target: ScRvs167; experiment: as above
Summary of the method: as §1

Row | Binder | SPOT peptide array binding signal intensity
54 | B1 | ≤ 0

molecular target: ScSho1; experiment: as above
Summary of the method: as §1

Row | Binder | SPOT peptide array binding signal intensity
55 | B1 | ≤ 0

molecular target: ScSla1-D1-D2; experiment: as above
Summary of the method: as §1

Row | Binder | SPOT peptide array binding signal intensity
56 | B1 | 16.5

molecular target: ScSla1-D3; experiment: as above
Summary of the method: as §1

Row | Binder | SPOT peptide array binding signal intensity
57 | B1 | ≤ 0

molecular target: SpAbp1-D1; experiment: as above
Summary of the method: as §1

Row | Binder | SPOT peptide array binding signal intensity
58 | B1 | 3

molecular target: SpBbc1; experiment: as above
Summary of the method: as §1

Row | Binder | SPOT peptide array binding signal intensity
59 | B1 | 0.5

molecular target: SpBzz1-D1; experiment: as above
Summary of the method: as §1

Row | Binder | SPOT peptide array binding signal intensity
60 | B1 | 4870
